# Screening results deposited in PubChem BioAssay by National Center for Advancing Translational Sciences (NCATS).
# KB-V1 MDR tox – kills drug-selected multidrug resistant KB-V1 cells. KB-V1 MDR cells viability, CellTiter-Glo, 72 h. Potency, µM (series often up to 46.1 µM), hits mostly cytotoxic. actives 3.4% (n = 400,000). AID 1347076; also: % is scaled to controls: 0 for no effect and ±100 for the full control effect; nearly all actives have a fitted effect of over 60% in size
#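 Luminescent ATP read-out (CellTiter-Glo, 10 min) measures survival of drug-selected KB-V1 MDR cells after 72 h, 37 degrees C compound exposure. Medium: phenol-red-free DMEM, 10% FBS. Values from fitted concentration-response curves.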
# MCF10A rereplic – DNA re-replication induction in MCF 10a cells; MCF 10A DNA re-replication, Hoechst nuclear intensity, 48 h; Potency, µM (top dose mostly 46.1 µM), without a hit: at the top dose activity, positive = re-replication, usual class: activators; actives 2.9% (n = 350,000); also: % of control where 0% means no effect; nearly all actives have a fitted effect of over 50% in size
# SW480 rereplic – induces DNA re-replication in SW480 colon adenocarcinoma cells. SW480 DNA re-replication, Hoechst DNA content imaging, 48 h. Potency, µM (doses to about 46.1 µM), for the others: top-dose re-replication activation, most hits filed as activators. actives 1.8% (n = 340,000). AID 624297; also: % of control where 0% means no effect; nearly all actives have a fitted effect of over 55% in size
#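 250 cells/well; 23 nL cpd via pin tool; 48 hr, 37 C, 5% CO2; Hoechst 40 min; imager read of total nuclear intensity, ex 405/em 500-530 nm.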
# ELG1 DNA repair – ELG1-dependent DNA repair inhibition; HEK293T ELG1-luciferase reporter, luminescence, 16 h; DNA damage induced by 5-fluorouridine; Potency, µM (titrated, usually from 46.1 µM), without a hit: at the top dose activity change, negative = inhibition, most hits filed as inhibitors; actives 2.3% (n = 330,000); AID 504467; also: % is scaled to controls: 0 for no effect and ±100 for the full control effect; nearly all actives have a fitted effect of over 55% in size
#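 Overnight (16 hr) co-exposure of 2,000 cells/well to 5-fluorouridine and compound at 37 °C preceded detection. Luciferase was quantified via ONE-Glo luminescence; loss of signal denotes inhibition.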
# KB-3-1 cytotox – kills parental KB-3-1 adenocarcinoma cells. KB-3-1 viability, CellTiter-Glo ATP luminescence, 72 h. Potency, µM (series often up to 46.1 µM), most hits filed as cytotoxic. actives 1.4% (n = 400,000). AID 1347075; also: % is scaled to controls: 0 for no effect and ±100 for the full control effect; nearly all actives have a fitted effect of over 60% in size
#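 72 h, 37 °C compound treatment of KB-3-1 parental cells; CellTiter-Glo added, 10 min, luminescence read. Data corrected against DMSO-only plates and normalized before curve fitting.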
# Starred values were filed as active, the others as inactive; i = inactive; u = inconclusive; x = not tested or not shown; [ ] = remark or other dose. Rows were chosen to be rich in hits. Some 8.2% of all compounds tested hit in one or more screens of this group. Calls follow the shape of the dose curve; as a rule, active = well fitted curve in the direction sought with a large enough effect; inconclusive = small, poorly fitted or top-dose-only effect, or another doubt; inactive = no such curve, though single readings can be large; an effect the other way counts as inactive or inconclusive. Potency is read from the fitted curve at half-maximal effect.
SMILES,KB-V1 MDR tox,MCF10A rereplic,SW480 rereplic,ELG1 DNA repair,KB-3-1 cytotox
COCCNc1ncnc2c1ncn2[C@H]1CN(Cc2ccccc2)C[C@@H](CO)O1,i,x,x,x,i
COC(=O)c1ccccc1NC(=O)CN1CCC(n2nnc3cc(F)ccc32)CC1,i,2.2%,-3.4%,-14.3%,i
Cc1ccc2nc(NC(=O)C3CCN(c4ncnc5sc(C)c(C)c45)CC3)sc2c1,x,23.1µM*,23.4%,0.0%,x
O=C(NCc1ccc(F)cc1)c1ccc(S(=O)(=O)N2CCCC2)cc1,u,x,x,x,i
CC(=O)Nc1ccc(NC2=C(Cl)C(=O)c3ccccc3C2=O)cc1,u,u,5.17µM*,u,16.4µM*
C/C(=N\NC(=O)c1ccc(N/N=C(\C)c2ccncc2)cc1)c1ccncc1,u,u,6.5%,23.1µM*,i
CCCCC(=O)Nc1sc2c(c1-c1nc3ccccc3s1)CCN(C(C)=O)C2,x,x,x,18.4µM*,x
COc1cc(C(=O)Nc2ccc3c(c2)N(C(=O)CCN(C)C)c2ccccc2CC3)cc(OC)c1OC,u,13µM*,u,u,i
COc1cc(F)ccc1-c1cc(C(=O)Nc2cc(OC)c(OC)c(OC)c2)[nH]n1,i,x,x,x,i
N#Cc1ccc(/C=C/C(=O)c2ccc3c(c2)OCO3)cc1,i,u,u,23.0%,i
O=[N+]([O-])c1cccc(-c2c[n+]3c(n2-c2ccccc2)SCC3)c1,i,-1.4%,-1.3%,u,i
FC(F)(F)c1cc(Cl)c2nc(-c3ccccc3)c(Cc3ccccc3)n2c1,i,x,x,x,i
O=C(NCc1ccc(F)cc1)c1cccc(S(=O)(=O)N2CCCC2)c1,23.1µM*,19.5%,-0.8%,u,i
Cc1cc(C)cc(OC(=O)c2cc(-c3ccc4c(c3)OCCO4)on2)c1,i,x,x,x,i
O=C(Nc1cccc(Br)c1)c1ccccc1-c1ccccc1,u,u,-2.9%,-6.8%,i
COC(=O)Cn1cnc(C(=O)Nc2ccc(C)c(C)c2)n1,i,9.6%,-8.2%,u,i
NC(=O)c1nsc(C(=O)N(c2cccc(F)c2)C(C(=O)NC2CCCC2)c2ccc(O)cc2)c1N (centres undefined),i,-3.6%,6.1%,10.7%,i
CCCCOc1ccc(N2C(=O)C(C)CNC2=S)cc1 (centres undefined),i,1.3%,-3.0%,x,i
Cc1ccc(/C=C/C(=O)N2CCN(Cc3ccccc3)CC2)o1,13µM*,5.2%,0.2%,u,i
Cc1ccc2nc(SCC(=O)Nc3cc(C(F)(F)F)ccc3N3CCOCC3)[nH]c2c1,u,0.581µM*,5.17µM*,-16.1%,0.82µM*
COc1cnc(-c2cccc(C(F)(F)F)c2)c(NC(=O)c2cc3ccccc3s2)n1,i,x,x,x,i
CCOC(=O)c1c(C)[nH]c(C)c1S(=O)(=O)NCCN1CCN(c2cc(Cl)ccc2C)CC1,u,0.1%,-5.7%,u,16.4µM*
COCCNC(=O)CN(CCc1ccccc1)S(=O)(=O)c1ccc(OC)cc1,18.4µM*,-1.4%,2.7%,3.7%,i
c1ccc(-c2nc(-c3ccncc3)no2)cc1,i,0.3%,-0.6%,x,i
CCOc1ccc(CCNC(=O)Cn2c(=O)oc3ccccc32)cc1OCC,18.4µM*,-4.2%,-3.4%,-0.1%,i
SMILES,KB-V1 MDR tox,MCF10A rereplic,SW480 rereplic,ELG1 DNA repair,KB-3-1 cytotox
COc1ccc(NC(=O)c2cccc(S(=O)(=O)N(C)c3ccccc3)c2)cn1,3.26µM*,16.0%,-0.9%,u,u
CC1CCCN(c2ccc3nc4ccccc4c(=O)n3n2)C1 (centres undefined),7.31µM*,-2.3%,-1.7%,u,u
CCN(c1ccccc1)S(=O)(=O)c1ccc(N)c(OC)c1,23.1µM*,18.4µM*,11.2µM*,u,16.4µM*
O=C(NCc1ccco1)C1CCN(c2nc3ccccc3n2Cc2ccc(F)cc2)CC1,i,8.6%,1.0%,18.4µM*,i
CNS(=O)(=O)c1cn(CC(=O)Nc2ccc(OC)cc2OC)cc1S(=O)(=O)NC,i,x,x,x,i
Cc1cc2oc(C(=O)Nc3ccc(S(=O)(=O)N4CCCCCC4)cc3)cc(=O)c2cc1C,u,x,x,x,i
Cc1nc(-c2cccnc2)sc1C(=O)Nc1ccc(C(F)(F)F)cc1,u,-1.0%,-5.5%,u,i
Cc1ccc(OCC(=O)Nc2cccc(S(=O)(=O)N3CCCCC3)c2)c([N+](=O)[O-])n1,i,-1.0%,1.5%,-16.7%,i
O=C(/C=C/Nc1cccc(O)c1)c1ccccc1,i,u,5.7%,u,i
CCOC(=O)[C@@H]1[C@H]2COc3ccccc3[C@H]2N2C(=O)N(c3ccc(Br)cc3)C(=O)[C@]12C,i,0.4%,-9.1%,13.1%,i
Cc1ccc(CCNC(=O)CN(C)S(=O)(=O)c2ccc3c(c2)n(C)c(=O)c(=O)n3C)cc1,i,-1.5%,8.7%,-6.3%,i
COc1ccccc1NC(=S)N1CCN(c2ccccc2F)CC1,i,10.9%,3.3%,-7.6%,i
COc1cccc(/C=C/C(=O)NNC(=O)CCN2CCN(Cc3ccccc3)CC2)c1,i,u,3.66µM*,4.1%,23.1µM*
O=C(c1ccccc1)C(CCC(CN1CCOCC1)C(=O)c1ccccc1)CN1CCOCC1 (centres undefined),5.8µM*,4.61µM*,u,u,5.8µM*
COc1cccc(-c2nnc(-c3ccccc3NC(=O)c3cccc(C(F)(F)F)c3)o2)c1,i,x,x,x,i
O=C(c1cnn2c1NC(c1ccco1)CC2C(F)(F)F)N1CCN(c2cccc(Cl)c2)CC1 (centres undefined),u,7.31µM*,u,10.3µM*,u
Cc1ccc(S(=O)(=O)N2CCCCC2CCNC(=O)C(=O)NCc2ccncc2)cc1 (centres undefined),u,6.9%,-3.7%,u,i
COc1ccc(N2CCN(C(=O)c3cnn(-c4ccc(OC)cc4)c3C3CCN(C(=O)OC(C)(C)C)CC3)CC2)cc1,u,x,x,x,i
O=C(c1noc2c1CCCC2)N1CCN(c2ccccc2)CC1,18.4µM*,-2.1%,-3.5%,10.3%,i
N#Cc1nc(Nc2cc(F)cc(F)c2)c2ncn(CCCO)c2n1,i,x,x,x,u
Cn1c(Cc2cccc3ccccc23)nnc1SCC(=O)N1CCN(c2ccccc2)CC1,14.6µM*,7.5%,12.4%,-14.0%,i
COc1ccc(NC(=O)CN(C)C(=O)c2cc(-c3cccs3)nn2-c2ccccc2)cc1,u,u,10.8%,u,i
CCNC(=O)CN(c1ccc(F)cc1)S(=O)(=O)c1ccc2c(c1)OCCO2,i,8.6%,u,5.8%,i
